# Assay results reported in PubChem BioAssay (EPA / NIEHS).
# Records with an inconclusive call do not appear. The source made the active and inactive calls. Rule for the calls, unless noted: active = hit-call score of the fitted dose curve at least 0.9, where 1 is the maximum; inactive = score below 0.9.
# What was measured:
# [1] = molecular target: Paired box protein Pax-6 (Homo sapiens) (UniProt P26367); assay: ATG_Pax6_CIS: Attagene CIS-FACTORIAL HepG2 Assay for human Paired Box 6 (PAX6) (AID 2282956); details: HepG2 CIS-FACTORIAL PAX6 reporter transcription, RNA readout; actives raise or lower the signal
# Sequence of Paired box protein Pax-6 (Homo sapiens) (P26367 whole entry, looked up): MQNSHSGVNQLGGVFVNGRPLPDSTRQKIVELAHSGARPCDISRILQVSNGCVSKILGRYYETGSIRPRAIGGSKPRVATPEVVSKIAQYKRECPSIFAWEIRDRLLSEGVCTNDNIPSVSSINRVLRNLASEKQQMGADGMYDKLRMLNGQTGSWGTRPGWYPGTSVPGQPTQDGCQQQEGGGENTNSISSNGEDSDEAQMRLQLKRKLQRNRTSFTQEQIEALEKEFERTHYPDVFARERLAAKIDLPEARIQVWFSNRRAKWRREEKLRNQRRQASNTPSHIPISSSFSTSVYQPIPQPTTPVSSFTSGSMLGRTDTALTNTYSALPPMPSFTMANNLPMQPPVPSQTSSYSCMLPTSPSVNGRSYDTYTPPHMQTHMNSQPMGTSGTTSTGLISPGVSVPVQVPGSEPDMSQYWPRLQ
# Procedure, shortened: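 Readout: reporter transcript fluorescence after RT-PCR and capillary electrophoresis. Cells: HepG2, transiently transfected with cis-regulated MRTUs. Exposure 24 h. Gain or loss of signal fitted bidirectionally relative to DMSO.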
# [2] = ATG_PXRE_CIS: Attagene CIS-FACTORIAL HepG2 Assay for human Pregnane X Receptor Element (PXRE) (AID 2282957); details: HepG2 Attagene CIS-FACTORIAL PXRE reporter, mRNA; actives raise or lower the signal
# Procedure, shortened: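 Endogenous transcription factor activity in HepG2 was gauged through induction of reporter mRNA driven by a cis-regulating promoter element, sampled 24 h post-treatment. Activity was fitted in both directions against DMSO negative control.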
# [3] = ATG_Sox_CIS: Attagene CIS-FACTORIAL HepG2 Assay for human SRY-box transcription factor (SOX) (AID 2282960); details: HepG2 Attagene cis-factorial SOX reporter, mRNA; actives raise or lower the signal
# Procedure, shortened: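 HepG2 cells transiently transfected with multiple cis-regulated reporter units, then dosed for 24 h. Reporter mRNA quantified by RT-PCR, fluorescent labelling, HpaI digestion and capillary electrophoresis; bidirectional fit versus DMSO.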
# [4] = molecular target: Transcription factor Sp1 (Homo sapiens) (UniProt P08047); assay: ATG_Sp1_CIS: Attagene CIS-FACTORIAL HepG2 Assay for human Specificity Protein 1 (Sp1) (AID 2282961); details: HepG2 Sp1 cis-reporter transcription, actives raise or lower the signal
# Sequence of Transcription factor Sp1 (Homo sapiens) (P08047 whole entry, looked up): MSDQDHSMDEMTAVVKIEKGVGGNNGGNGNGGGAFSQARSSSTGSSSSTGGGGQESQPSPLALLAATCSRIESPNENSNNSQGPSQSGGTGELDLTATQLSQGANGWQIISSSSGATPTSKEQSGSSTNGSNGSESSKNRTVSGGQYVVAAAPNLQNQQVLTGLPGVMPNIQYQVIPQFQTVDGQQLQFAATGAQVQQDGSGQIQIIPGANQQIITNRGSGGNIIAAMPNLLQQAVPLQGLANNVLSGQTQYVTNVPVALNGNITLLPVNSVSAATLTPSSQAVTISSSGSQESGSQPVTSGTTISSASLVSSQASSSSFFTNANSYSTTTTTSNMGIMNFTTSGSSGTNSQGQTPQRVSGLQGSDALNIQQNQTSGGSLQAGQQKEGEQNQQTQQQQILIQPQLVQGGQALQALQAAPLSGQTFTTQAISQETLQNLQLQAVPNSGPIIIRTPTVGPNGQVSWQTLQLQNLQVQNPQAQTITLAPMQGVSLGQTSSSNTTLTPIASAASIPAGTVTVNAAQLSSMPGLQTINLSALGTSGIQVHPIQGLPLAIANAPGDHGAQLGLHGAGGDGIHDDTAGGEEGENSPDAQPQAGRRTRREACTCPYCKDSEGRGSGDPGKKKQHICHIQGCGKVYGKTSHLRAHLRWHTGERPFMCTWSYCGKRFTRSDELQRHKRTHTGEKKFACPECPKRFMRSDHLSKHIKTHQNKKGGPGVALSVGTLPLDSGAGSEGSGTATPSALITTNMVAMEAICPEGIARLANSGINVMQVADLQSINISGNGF
# Procedure, shortened: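 HepG2 cells transiently transfected with multiplexed cis-regulated reporter constructs, chemical exposure 24 h. Reporter mRNA quantified by RT-PCR with capillary electrophoresis; bidirectional fit relative to DMSO.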
# [5] = ATG_SREBP_CIS: Attagene CIS-FACTORIAL HepG2 Assay for human Sterol Regulatory Element Binding (SREBP) (AID 2282962); details: HepG2 Attagene cis-factorial SREBP reporter, mRNA; actives raise or lower the signal
# Procedure, shortened: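 Readout: fluorescent reporter-transcript peaks resolved by capillary electrophoresis after RT-PCR. Cells were human HepG2 carrying transfected cis-promoter reporter constructs, dosed for 24 h. Gain or loss of signal was fitted against DMSO controls.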
# [6] = molecular target: Signal transducer and activator of transcription 3 (Homo sapiens) (UniProt P40763); assay: ATG_STAT3_CIS: Attagene CIS-FACTORIAL HepG2 Assay for human Signal Transducer and Activator of Transcription 3 (STAT3) (AID 2282963); details: HepG2, Attagene cis-factorial STAT3 reporter transcription; actives raise or lower the signal
# Sequence of Signal transducer and activator of transcription 3 (Homo sapiens) (P40763 whole entry, looked up): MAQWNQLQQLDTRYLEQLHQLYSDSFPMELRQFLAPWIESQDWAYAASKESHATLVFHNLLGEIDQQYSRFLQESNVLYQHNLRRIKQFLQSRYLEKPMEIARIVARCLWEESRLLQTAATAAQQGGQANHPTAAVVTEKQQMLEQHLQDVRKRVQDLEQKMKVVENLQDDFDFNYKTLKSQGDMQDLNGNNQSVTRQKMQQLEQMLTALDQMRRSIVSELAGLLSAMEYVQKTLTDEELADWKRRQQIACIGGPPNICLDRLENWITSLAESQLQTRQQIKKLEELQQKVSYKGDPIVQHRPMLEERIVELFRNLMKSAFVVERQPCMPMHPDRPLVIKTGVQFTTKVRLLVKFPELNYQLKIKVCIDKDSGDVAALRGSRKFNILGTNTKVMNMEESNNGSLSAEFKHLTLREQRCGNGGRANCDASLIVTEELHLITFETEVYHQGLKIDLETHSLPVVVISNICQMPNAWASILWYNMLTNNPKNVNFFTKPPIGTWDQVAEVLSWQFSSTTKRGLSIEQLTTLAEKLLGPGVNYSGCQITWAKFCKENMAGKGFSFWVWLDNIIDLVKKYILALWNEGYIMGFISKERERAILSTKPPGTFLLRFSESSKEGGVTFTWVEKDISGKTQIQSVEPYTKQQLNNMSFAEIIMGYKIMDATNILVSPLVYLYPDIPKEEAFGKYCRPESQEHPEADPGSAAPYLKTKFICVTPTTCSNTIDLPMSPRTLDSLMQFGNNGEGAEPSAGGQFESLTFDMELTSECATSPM
# Procedure, shortened: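 Uses human liver HepG2 transiently carrying cis-regulated reporter transcription units. Following 24 h dosing, reporter mRNA induction was detected by RT-PCR and capillary electrophoresis, analysed bidirectionally versus DMSO.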
# [7] = ATG_TA_CIS: Attagene CIS-FACTORIAL HepG2 Assay for human TA Basal Promoter (AID 2282964); details: HepG2 Attagene CIS-factorial TA basal promoter reporter; actives raise or lower the signal
# Procedure, shortened: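 Transient MRTU transfection of HepG2 preceded 24 h compound exposure. Reporter mRNA levels were then read by RT-PCR with capillary electrophoresis, and this background-control endpoint was fitted bidirectionally to DMSO.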
# [8] = ATG_TCF_b_cat_CIS: Attagene CIS-FACTORIAL HepG2 Assay for human T-Cell-Factor with beta-catenin (TCF/b-cat) (AID 2282965); details: HepG2 TCF/beta-catenin cis-reporter transcription, actives raise or lower the signal
# Procedure, shortened: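 HepG2 cells transiently transfected with multiple cis-promoter-regulated reporter transcription units, so endogenous transcription factor activity is measured. Reporter mRNA read 24 hours after dosing by RT-PCR, fluorescent labelling and capillary electrophoresis; bidirectional fitting against DMSO.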
# [9] = ATG_TAL_CIS: Attagene CIS-FACTORIAL HepG2 Assay for human TAL Basal Promoter (AID 2282966); details: HepG2 Attagene cis-factorial TAL promoter reporter; actives raise or lower the signal;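 note: background control endpoint measuring basal TAL promoter reporter mRNA not a specific factor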
# Procedure, shortened: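 Endogenous transcription-factor activity is sensed in HepG2 cells through transfected cis-promoter reporter constructs. After 24 h dosing, reporter transcripts are quantified by RT-PCR and capillary electrophoresis. Gain or loss of signal is fitted relative to DMSO.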
# [10] = ATG_TGFb_CIS: Attagene CIS-FACTORIAL HepG2 Assay for human Transforming Growth Factor (TGF) (AID 2282967); details: HepG2 Attagene CIS TGFb reporter, mRNA transcription; actives raise or lower the signal
# Procedure, shortened: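 After a 24-hour incubation with compound, transfected HepG2 cells were lysed for RNA; reporter cDNA was amplified, fluorescently end-labeled and separated by CE. DMSO served as baseline for bidirectional fits.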
# [11] = ATG_VDRE_CIS: Attagene CIS-FACTORIAL HepG2 Assay for human Vitamin D Receptor Element (VDRE) (AID 2282968); details: HepG2 VDRE cis-reporter transcription, actives raise or lower the signal
# Procedure, shortened: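 Transfected HepG2 reporter cells, chemical treatment 24 h. RNA isolated, cDNA amplified with reporter-specific primers, products analysed by capillary electrophoresis. Endpoint fitted in both directions versus DMSO.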
# [12] = molecular target: Estrogen receptor (Homo sapiens) (UniProt P03372); assay: ATG_ERa_TRANS: Attagene TRANS-FACTORIAL HepG2 Assay for human Estrogen Receptor alpha (ERa) (AID 2282970; active = hit-call score of the fitted dose curve at least 0.9, where 1 is the maximum); details: HepG2 Attagene TRANS ERa GAL4 reporter, mRNA
# Sequence of Estrogen receptor (Homo sapiens) (P03372 whole entry, looked up, the tested form may be a part): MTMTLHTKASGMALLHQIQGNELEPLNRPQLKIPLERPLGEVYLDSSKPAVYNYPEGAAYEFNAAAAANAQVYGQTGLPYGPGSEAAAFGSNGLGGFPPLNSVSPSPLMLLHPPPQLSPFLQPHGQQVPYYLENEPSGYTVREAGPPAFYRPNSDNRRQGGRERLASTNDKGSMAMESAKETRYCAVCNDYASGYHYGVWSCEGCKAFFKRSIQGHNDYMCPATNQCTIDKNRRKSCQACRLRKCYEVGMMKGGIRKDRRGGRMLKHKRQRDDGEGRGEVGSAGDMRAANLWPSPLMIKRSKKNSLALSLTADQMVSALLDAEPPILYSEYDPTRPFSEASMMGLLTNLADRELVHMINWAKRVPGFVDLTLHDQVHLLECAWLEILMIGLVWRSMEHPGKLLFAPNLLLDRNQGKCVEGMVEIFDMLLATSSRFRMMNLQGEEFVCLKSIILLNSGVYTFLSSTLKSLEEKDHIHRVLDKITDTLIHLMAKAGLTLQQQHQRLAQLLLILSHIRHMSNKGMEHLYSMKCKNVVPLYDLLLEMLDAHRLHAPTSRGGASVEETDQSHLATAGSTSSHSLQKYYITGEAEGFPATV
# Procedure, shortened: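 Transfected HepG2 cells carrying GAL4-UAS-driven reporter units were dosed for 24 hours. Total RNA was reverse-transcribed, reporter sequences PCR-amplified, FAM-labelled, HpaI-digested and resolved by capillary electrophoresis. Increases over DMSO control defined activity.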
# [13] = molecular target: Steroid hormone receptor ERR1 (Homo sapiens) (UniProt P11474); assay: ATG_ERRa_TRANS: Attagene TRANS-FACTORIAL HepG2 Assay for human Estrogen-Related Receptor alpha (ERRa) (AID 2282971; active = hit-call score of the fitted dose curve at least 0.9, where 1 is the maximum); details: HepG2 Attagene TRANS reporter, ERRa transactivation
# Sequence of Steroid hormone receptor ERR1 (Homo sapiens) (P11474 whole entry, looked up, the tested form may be a part): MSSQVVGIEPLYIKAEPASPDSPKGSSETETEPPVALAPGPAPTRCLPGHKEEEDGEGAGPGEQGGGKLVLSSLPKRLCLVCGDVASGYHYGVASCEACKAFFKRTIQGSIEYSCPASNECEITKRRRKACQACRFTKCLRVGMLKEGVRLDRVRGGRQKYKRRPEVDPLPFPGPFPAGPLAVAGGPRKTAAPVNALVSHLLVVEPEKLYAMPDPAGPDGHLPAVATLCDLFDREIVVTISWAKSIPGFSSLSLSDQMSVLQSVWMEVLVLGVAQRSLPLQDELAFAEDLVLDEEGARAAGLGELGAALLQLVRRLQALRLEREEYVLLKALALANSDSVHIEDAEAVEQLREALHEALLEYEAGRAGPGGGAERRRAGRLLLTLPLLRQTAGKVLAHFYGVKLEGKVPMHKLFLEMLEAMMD
# Procedure, shortened: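 HepG2 cells were transiently transfected with multiple GAL4-UAS reporter units, then dosed with compound for 24 h. Total RNA was reverse-transcribed, reporter cDNA PCR-amplified and fluorescently labelled, and fragments resolved by capillary electrophoresis; induction was compared with DMSO.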
# [14] = molecular target: X-box-binding protein 1 (Homo sapiens) (UniProt P17861); assay: ATG_Xbp1_CIS: Attagene CIS-FACTORIAL HepG2 Assay for human X-box Binding Protein 1 (XBP1) (AID 2282972); details: HepG2 XBP1 cis-element reporter, Attagene multiplex; actives raise or lower the signal
# Sequence of X-box-binding protein 1 (Homo sapiens) (P17861 whole entry, looked up, the tested form may be a part): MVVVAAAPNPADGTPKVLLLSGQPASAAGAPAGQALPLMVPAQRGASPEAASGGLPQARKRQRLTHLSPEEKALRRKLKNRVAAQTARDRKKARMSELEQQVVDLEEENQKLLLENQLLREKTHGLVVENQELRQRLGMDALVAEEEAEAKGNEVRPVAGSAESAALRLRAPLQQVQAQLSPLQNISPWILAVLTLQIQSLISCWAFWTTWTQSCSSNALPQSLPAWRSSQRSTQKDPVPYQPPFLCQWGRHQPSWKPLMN
# Procedure, shortened: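 Read-out: fluorescent reporter mRNA fragments resolved by capillary electrophoresis after RT-PCR. Human HepG2 liver cells carried transfected cis-promoter reporter units and were exposed to chemicals for 24 hours. Gain or loss of signal fitted relative to DMSO baseline.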
# [15] = ATG_M_19_TRANS: Attagene TRANS-FACTORIAL HepG2 Assay for M19 Transcription Factor (Internal Marker) (AID 2282974; active = hit-call score of the fitted dose curve at least 0.9, where 1 is the maximum); details: HepG2 Attagene TRANS-FACTORIAL M19 internal marker reporter
# Procedure, shortened: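 HepG2 transiently transfected with GAL4-UAS multiplex reporter constructs, exposed 24 h; reporter RNA quantified by RT-PCR, 6-FAM labeling, HpaI digestion and capillary electrophoresis; internal background marker fitted upward versus DMSO.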
# [16] = ATG_PBREM_CIS: Attagene CIS-FACTORIAL HepG2 Assay for human Phenobarbital-responsive Enhancer Module (PBREM) (AID 2282955); details: HepG2 PBREM cis-reporter, Attagene multiplexed transcription; actives raise or lower the signal
# Procedure, shortened: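 HepG2 cells transiently transfected with multiple cis-regulated reporter units measure endogenous transcription factor activity; 24 h compound exposure. Reporter mRNA quantified by RT-PCR, fluorescent labelling, HpaI digestion and capillary electrophoresis; bidirectional fit versus DMSO.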
# [17] = ATG_RORE_CIS: Attagene CIS-FACTORIAL HepG2 Assay for human RAR-related Orphan Receptor Element (RORE) (AID 2282959); details: HepG2 Attagene cis-factorial RORE reporter, mRNA; actives raise or lower the signal
# Procedure, shortened: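 HepG2 cells carrying transiently transfected cis-regulated reporter units; RORE-driven reporter mRNA quantified 24 h post-dosing by RT-PCR, 6-FAM primer extension, HpaI digestion and capillary electrophoresis. Bidirectional fit versus DMSO.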
# [18] = molecular target: Androgen receptor (Homo sapiens) (UniProt P10275); assay: ATG_AR_TRANS: Attagene TRANS-FACTORIAL HepG2 Assay for human Androgen Receptor (AR) (AID 2282973; active = hit-call score of the fitted dose curve at least 0.9, where 1 is the maximum); details: HepG2 Attagene TRANS-FACTORIAL AR reporter transcription
# Sequence of Androgen receptor (Homo sapiens) (P10275 whole entry, looked up, the tested form may be a part): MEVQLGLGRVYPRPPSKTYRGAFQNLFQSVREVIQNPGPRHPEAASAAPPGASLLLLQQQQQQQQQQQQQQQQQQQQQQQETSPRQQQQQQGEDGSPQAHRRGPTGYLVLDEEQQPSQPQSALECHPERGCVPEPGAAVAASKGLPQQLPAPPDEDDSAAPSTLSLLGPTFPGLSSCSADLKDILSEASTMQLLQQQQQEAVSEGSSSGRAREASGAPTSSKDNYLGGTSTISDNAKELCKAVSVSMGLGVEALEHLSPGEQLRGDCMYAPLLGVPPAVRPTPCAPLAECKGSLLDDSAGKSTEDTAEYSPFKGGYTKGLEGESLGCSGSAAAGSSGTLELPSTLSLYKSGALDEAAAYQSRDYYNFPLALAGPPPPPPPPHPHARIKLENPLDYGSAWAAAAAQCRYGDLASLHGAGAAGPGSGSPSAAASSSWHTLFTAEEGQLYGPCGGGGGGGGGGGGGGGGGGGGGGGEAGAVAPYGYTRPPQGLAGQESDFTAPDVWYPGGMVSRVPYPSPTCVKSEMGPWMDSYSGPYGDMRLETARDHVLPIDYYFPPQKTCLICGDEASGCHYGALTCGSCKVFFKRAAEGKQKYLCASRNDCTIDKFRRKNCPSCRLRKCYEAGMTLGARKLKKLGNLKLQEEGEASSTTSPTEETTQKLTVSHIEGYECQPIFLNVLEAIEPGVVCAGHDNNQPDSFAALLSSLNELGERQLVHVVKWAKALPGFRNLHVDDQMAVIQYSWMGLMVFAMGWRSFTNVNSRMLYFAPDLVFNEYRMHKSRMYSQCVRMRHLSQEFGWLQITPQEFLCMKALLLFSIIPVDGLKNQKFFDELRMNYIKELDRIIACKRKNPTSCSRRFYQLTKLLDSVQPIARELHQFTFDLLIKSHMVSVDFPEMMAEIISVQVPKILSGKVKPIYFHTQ
# Procedure, shortened: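 Transfected HepG2, 24 h treatment, chimeric NR-Gal4 driving GAL4-UAS reporters. mRNA induction by RT-PCR/capillary electrophoresis fluorescence; DMSO as negative control and baseline.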
# [19] = molecular target: Nuclear receptor subfamily 1 group I member 3 (Homo sapiens) (UniProt Q14994); assay: ATG_CAR_TRANS: Attagene TRANS-FACTORIAL HepG2 Assay for human Constitutive Androstane Receptor (CAR) (AID 2282969; active = hit-call score of the fitted dose curve at least 0.9, where 1 is the maximum;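 note: activators raise reporter mRNA above DMSO so AC50 marks induction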); details: HepG2 Attagene TRANS-FACTORIAL CAR reporter
# Sequence of Nuclear receptor subfamily 1 group I member 3 (Homo sapiens) (Q14994 whole entry, looked up, the tested form may be a part): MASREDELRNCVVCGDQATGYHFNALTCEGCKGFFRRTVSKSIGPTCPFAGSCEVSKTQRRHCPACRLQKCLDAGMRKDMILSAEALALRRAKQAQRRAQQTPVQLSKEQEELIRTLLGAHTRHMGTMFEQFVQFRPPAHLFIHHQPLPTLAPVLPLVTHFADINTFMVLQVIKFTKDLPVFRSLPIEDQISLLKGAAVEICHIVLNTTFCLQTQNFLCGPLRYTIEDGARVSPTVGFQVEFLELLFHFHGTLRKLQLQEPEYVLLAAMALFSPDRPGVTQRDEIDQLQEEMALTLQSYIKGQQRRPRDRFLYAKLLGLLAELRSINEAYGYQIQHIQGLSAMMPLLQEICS
# Procedure, shortened: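 Steps: transient transfection of HepG2 with multiple GAL4-UAS reporter units; 24 h compound incubation; RNA isolation, RT-PCR, 6-FAM primer extension, HpaI digest; capillary electrophoresis. Gain-of-signal relative to DMSO negative control.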
# [20] = ATG_PPRE_CIS: Attagene CIS-FACTORIAL HepG2 Assay for human Peroxisome Proliferator-activated Response Element (PPRE) (AID 2282958); details: HepG2 PPRE cis-element reporter, Attagene transcription factor profiling; actives raise or lower the signal
# Procedure, shortened: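 HepG2 cells are transiently transfected with multiplexed cis-promoter reporter units to report endogenous PPAR activity. After 24 h dosing, reporter mRNA is read by RT-PCR and capillary electrophoresis. Fitting is bidirectional against DMSO.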
compound,measurement,setting,value
COc1cc(Cl)c(OC)cc1Cl,outcome,[1],inactive
same,AC50,[2],50 µM (active)
same,outcome,[3],inactive
same,outcome,[4],inactive
same,outcome,[5],inactive
same,outcome,[6],inactive
same,outcome,[7],inactive
same,outcome,[8],inactive
same,outcome,[9],inactive
same,outcome,[10],inactive
same,outcome,[11],inactive
same,outcome,[12],inactive
same,outcome,[13],inactive
same,outcome,[14],inactive
same,outcome,[15],inactive
Nc1c(Cl)c(F)nc(OCC(=O)O)c1Cl,outcome,[16],inactive
same,outcome,[1],inactive
same,AC50,[2],50 µM (active)
same,outcome,[17],inactive
same,outcome,[3],inactive
same,outcome,[4],inactive
same,outcome,[5],inactive
same,outcome,[6],inactive
same,outcome,[7],inactive
same,outcome,[8],inactive
same,outcome,[9],inactive
same,outcome,[10],inactive
same,outcome,[11],inactive
same,outcome,[12],inactive
same,outcome,[13],inactive
same,outcome,[14],inactive
same,outcome,[18],inactive
CNC(=O)Oc1cccc2ccccc12,outcome,[16],inactive
same,outcome,[1],inactive
same,AC50,[2],37.9 µM (active)
same,outcome,[17],inactive
same,outcome,[3],inactive
same,outcome,[4],inactive
same,outcome,[5],inactive
same,outcome,[6],inactive
same,outcome,[7],inactive
same,outcome,[8],inactive
same,outcome,[9],inactive
same,outcome,[10],inactive
same,outcome,[11],inactive
same,outcome,[19],inactive
same,AC50,[12],50 µM (active)
same,outcome,[14],inactive
same,outcome,[15],inactive
CS(=O)(=O)c1ccc(C(=O)C2C(=O)CCCC2=O)c([N+](=O)[O-])c1,outcome,[16],inactive
same,outcome,[1],inactive
same,outcome,[2],inactive
same,outcome,[20],inactive
same,outcome,[17],inactive
same,outcome,[3],inactive
same,outcome,[4],inactive
same,outcome,[5],inactive
same,outcome,[6],inactive
same,outcome,[7],inactive
same,outcome,[8],inactive
same,outcome,[9],inactive
same,outcome,[10],inactive
same,outcome,[11],inactive
same,outcome,[14],inactive
CCC(C)n1c(=O)[nH]c(C)c(Br)c1=O (stereo not drawn),outcome,[16],inactive
same,outcome,[1],inactive
same,AC50,[2],50 µM (active)
same,outcome,[17],inactive
same,outcome,[3],inactive
same,outcome,[4],inactive
same,outcome,[5],inactive
same,outcome,[6],inactive
same,outcome,[7],inactive
same,outcome,[8],inactive
same,outcome,[9],inactive
same,outcome,[10],inactive
same,outcome,[11],inactive
same,outcome,[19],inactive
same,outcome,[12],inactive
same,outcome,[13],inactive
same,outcome,[14],inactive
same,outcome,[15],inactive
N#CN=C1SCCN1Cc1ccc(Cl)nc1,outcome,[1],inactive
same,AC50,[2],50 µM (active)
same,outcome,[20],inactive
same,outcome,[17],inactive
same,outcome,[3],inactive
same,outcome,[4],inactive
same,outcome,[5],inactive
same,outcome,[6],inactive
same,outcome,[7],inactive
same,outcome,[8],inactive
same,outcome,[9],inactive
same,outcome,[10],inactive
same,outcome,[12],inactive
same,outcome,[13],inactive
same,outcome,[14],inactive
same,outcome,[15],inactive
